Pol III holo inh: blocks replication by bacterial DNA polymerase III holoenzyme; reconstituted DNA polymerase III holoenzyme replication, biochemical; Potency, µM (highest dose often 57.1 µM), without a hit: at the top dose activity change, negative = inhibition; 71,000 compounds, 0.25% hits; AID 603; note: potency is the fitted concentration of half-maximal effect; % is set by controls: 0 for no effect and ±100 for the full control effect
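Reconstituted *E. coli* holoenzyme (0.35 nM Pol III, 1 nM beta, 154 nM SSB, 2 nM primase) was preincubated with compound for 15 min at RT. Synthesis on 1.4 nM ssM13Gori ran 35 min, then was stopped with PicoGreen/EDTA and read as dsDNA fluorescence.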
BRCT inh green: blocks human BRCA1 BRCT binding to phosphopeptide, green readout; AID 875; BRCA1 BRCT-phosphopeptide binding, green fluorescence polarization; P38398; Potency, µM (top dose mostly 76.9 µM), for inactives: at the highest dose activity change, negative = inhibition, hits mostly inhibitors; 75,000 compounds, 0.05% hits;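 note: potency is the fitted concentration of half-maximal effect; plate controls were peptide without protein for full effect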
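Fluorescence polarization: His-tagged BRCT (~35 kDa BRCA1 C-terminus, 250 nM) bound to 100 nM fluorescein-labeled phosphorylated 10-aa BACH1 peptide, pH 7.3 phosphate buffer with DTT and Tween 20. Compounds incubated 12 min at room temperature; inhibition read as lowered polarization.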
BRCT PPI red: disrupts BRCA1 BRCT binding to phosphoprotein, red fluorophore readout. Potency, µM (titrated, usually from 76.9 µM), without a hit: top-dose activity change, negative = inhibition, actives largely listed as inhibitors. BRCT-phosphopeptide binding, red fluorescence polarization. 75,000 compounds, 0.03% hits; note: % is set by controls: 0 for no effect and ±100 for the full control effect
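Fluorescence polarization: 100 nM His-tagged BRCA1 BRCT with 100 nM TAMRA-labelled phospho-BACH1 decapeptide, phosphate buffer pH 7.3 with 150 mM NaCl, DTT, 0.01% Tween 20; 12 min RT. Binding inhibition seen as FP decrease.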
TsaE inh: YjeE (TsaE) inhibition, E. coli | P0AF67 | purified YjeE enzyme, qHTS inhibition assay | Potency, µM | 71,000 compounds, 0.05% hits | AID 605
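Fluorescence polarization of a BODIPY Texas Red–ADP probe (2 uM) bound to purified YjeE (10 uM) was read after 15 min room-temperature incubation with compounds. Loss of polarization marks inhibitors; ADP serves as titrated control.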
IMPase cell inh: membrane-permeable compound that blocks inositol monophosphatase | P97697 | CHO-M1 cells, IP1 accumulation, HTRF TR-FRET ratio | inhibition (IP1 accumulation), % at 46.1 µM | 120,000 tested, under 10 active; active = well fitted curve in the direction sought with a large enough effect in the signal ratio, not every such curve was filed as active; inconclusive = small, poorly fitted or top-dose-only effect, or a change in a side signal; inactive = no such curve, though single readings can be large or run the other way; the % refers to the signal ratio;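 note: cells stimulated with carbachol in lithium chloride buffer; plate controls were DMSO basal wells for no effect and reference inhibitor wells for full effect; higher means more IMPase inhibition seen as more IP1 and lower FRET ratio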
Target sequence (P97697 whole entry, looked up): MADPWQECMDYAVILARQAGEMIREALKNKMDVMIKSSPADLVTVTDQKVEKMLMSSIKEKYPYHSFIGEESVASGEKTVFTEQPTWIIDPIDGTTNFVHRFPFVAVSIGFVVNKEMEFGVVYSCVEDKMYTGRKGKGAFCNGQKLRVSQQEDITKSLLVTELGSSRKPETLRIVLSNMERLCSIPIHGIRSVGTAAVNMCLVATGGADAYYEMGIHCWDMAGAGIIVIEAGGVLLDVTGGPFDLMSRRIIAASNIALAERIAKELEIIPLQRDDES
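Carbachol-driven Gq signalling in CHO-M1 cells (2000/well) generates IP1. Compounds that block IMPase raise IP1 and so reduce the FRET signal from Eu-anti-IP1 and d2-IP1 after a 10 min room-temperature lysis.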
Hsp90 Hop PPI: changes Hsp90-Hop TPR2A binding signal, up or down. Potency, µM (top dose mostly 57 µM), inactives show at the highest dose activity change, negative = inhibition. AlphaScreen TPR2A-His6 binding biotin-Hsp90 C-terminal peptide. 71,000 compounds, 0.44% hits; active = well fitted curve in either direction with a large enough effect; inconclusive = small, poorly fitted or top-dose-only effect, or another doubt; note: potency is the fitted concentration of half-maximal effect; % is set by controls: 0 for no effect and ±100 for the full control effect
Hsp90 TPR2A CRC: confirmation and counter-screen of Hsp90 TPR2A co-chaperone interaction disrupters | 45 compounds, 100% hits | AID 632 | activity, negative = inhibition, % at 40 µM or 46 µM, hits read low | AlphaScreen TPR2A-His6 / biotin-Hsp90 peptide binding | shares compounds with Hsp90 Hop PPI;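 active = compound lowering the Hsp90 and TPR2A binding signal, whether or not the linker counterscreen also flagged it as an artifact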
Starred values were filed as active, the others as inactive; [ ] = remark or other dose. Many of the other results were omitted from the sample, so hits are more common in it than they were. Unless noted, calls come from the whole dose curve; as a rule, active = well fitted curve in the direction sought with a large enough effect; inconclusive = small, poorly fitted or top-dose-only effect, or another doubt; inactive = no such curve, though single readings can be large; an effect the other way counts as inactive or inconclusive.

For N[C@@H](C(=O)O)[C@H](O)C(=O)O the results were Pol III holo inh -6%, TsaE inh inactive and Hsp90 Hop PPI 0%.
`O=Nc1ccc(Nc2ccccc2)cc1` gave Pol III holo inh 1%, BRCT inh green -1%, BRCT PPI red 1%, TsaE inh inactive and Hsp90 Hop PPI -11%.
`CCCC/C=C/C(NC(=O)c1ccco1)c1ccccc1` (stereo not drawn) gave Pol III holo inh -9%, BRCT inh green 2%, BRCT PPI red -2%, TsaE inh inactive and Hsp90 Hop PPI -1%.
Screening Brc1ccc(-c2nn3c(-c4ccccn4)nnc3s2)o1 returned Pol III holo inh inconclusive, BRCT inh green 1%, BRCT PPI red -2%, TsaE inh inactive, IMPase cell inh -1, Hsp90 Hop PPI 7.9µM* and Hsp90 TPR2A CRC -99*[alpha-screen platform artifact].
`OCCN1CCN(Cc2cc(Cl)c3cccnc3c2O)CC1` gave IMPase cell inh 9.
CCN(CC)C(=O)c1sc2nc(-c3ccccn3)[nH]c(=O)c2c1C was read as Pol III holo inh -4%, BRCT inh green 2%, BRCT PPI red -1%, TsaE inh inactive, Hsp90 Hop PPI 7.9µM* and Hsp90 TPR2A CRC -99*[alpha-screen platform artifact].
`Cn1c(=O)[nH]c2nnc(-c3ccccc3)nc2c1=O` gave Hsp90 TPR2A CRC 12.
`CO/N=C(/C(=O)NC1C(=O)N2C(C(=O)O)=C(CSc3nc(=O)c(O)nn3C)CSC12)c1csc(N)n1` (stereo not drawn) gave BRCT inh green -1%[3.08 µM] and BRCT PPI red -1%.
COc1cc2nc(N3CCN(C(=O)[C@@H]4COc5ccccc5O4)CC3)nc(N)c2cc1OC was read as Pol III holo inh -4%[25.6 µM], BRCT inh green 2%[34.4 µM], BRCT PPI red 1%[34.4 µM], TsaE inh inactive, IMPase cell inh 1[20.6 µM] and Hsp90 Hop PPI -9%[26 µM].
O=S(=O)(Nc1cccc2ncccc12)c1cccs1 was read as Pol III holo inh 3%, BRCT inh green -2%, BRCT PPI red 1%, TsaE inh inactive, IMPase cell inh 0, Hsp90 Hop PPI 16µM* and Hsp90 TPR2A CRC -100*[alpha-screen platform artifact].
Screening Cn1cccc1C(=O)Nc1nc(-c2ccccn2)cs1 returned Pol III holo inh -6%, BRCT inh green -1%, BRCT PPI red -1%, TsaE inh inactive, IMPase cell inh -3, Hsp90 Hop PPI 6.3µM* and Hsp90 TPR2A CRC -100*[alpha-screen platform artifact].
CC[C@H]1C(=O)OC[C@@H]1Cc1cncn1C was read as Pol III holo inh -6%, TsaE inh inactive and Hsp90 Hop PPI -10%.
`Oc1ccc(CN2CCCCC2)c2cccnc12` gave IMPase cell inh 10.
For NC(N)=N[C@H](CCC(=O)O)C(=O)O the results were Pol III holo inh 1%, BRCT inh green -4%, BRCT PPI red -2%, TsaE inh inactive, IMPase cell inh 5 and Hsp90 Hop PPI -5%.
For CC[C@H](C)[C@@H]1O[C@]2(CC[C@@H]1C)C[C@H]1C[C@H](CC=C(C)[C@@H](O[C@H]3C[C@H](OC)[C@H](O[C@H]4C[C@H](OC)[C@H](O)[C@H](C)O4)[C@H](C)O3)[C@@H](C)C=CC=C3CO[C@@H]4[C@@H](O)C(C)=C[C@H](C(=O)O1)[C@@]34O)O2 the results were Pol III holo inh 4%, BRCT inh green -1%, BRCT PPI red -2%, TsaE inh inactive, IMPase cell inh 2 and Hsp90 Hop PPI -23%.
Screening O=C(CN1C(=O)CCC1=O)Nc1nc(-c2ccccn2)cs1 returned Pol III holo inh -3%, BRCT inh green -1%, BRCT PPI red 0%, TsaE inh inactive, IMPase cell inh -1, Hsp90 Hop PPI 2.5µM* and Hsp90 TPR2A CRC -100*[alpha-screen platform artifact].
Screening CCCCNC(=O)CSc1nc2ccccc2c(=O)n1C1CCCC1 returned Pol III holo inh -3%, BRCT inh green -1%, BRCT PPI red -2%, TsaE inh inactive, IMPase cell inh -8, Hsp90 Hop PPI 1% and Hsp90 TPR2A CRC -100*[alpha-screen platform artifact].
`O=C(Oc1c(CN2CCOCC2)cc(Cl)c2cccnc12)c1ccc(F)cc1` gave Pol III holo inh -4%, BRCT inh green 1%, BRCT PPI red 0%, TsaE inh inactive, IMPase cell inh 12 and Hsp90 Hop PPI 13µM*.
Cc1ccc(NC(=O)CCCCCC2NC(=O)NC2C)cc1 (stereo not drawn) was read as Pol III holo inh -2%, BRCT inh green 2%, BRCT PPI red 0%, TsaE inh inactive, IMPase cell inh 19, Hsp90 Hop PPI 0.013µM* and Hsp90 TPR2A CRC -99*[alpha-screen platform artifact].
For CC=O the results were Pol III holo inh -1%, BRCT inh green 0%, BRCT PPI red -1%, TsaE inh inactive and Hsp90 Hop PPI 1%.
